Sampled rows, rich in hits. Any-hit rate of the full collection: about 19%.
VP16 counter: Gal4-VP16 reporter inhibition counter-screen. Drosophila S2 Gal4-VP16 UAS-luciferase, luminescence, 20 h. Potency, µM (top dose mostly 53.6 µM), most hits filed as inhibitors. 3.5% of 310,000 active;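 further: Gal4-VP16 expression switched on by copper sulfate through the metallothionein promoter; nearly all actives have a fitted effect of over 50% in size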
RORgamma inh: blocks mouse ROR gamma transcriptional activity; P51450; Drosophila S2 Gal4-RORgamma UAS-luciferase reporter, 20 h; Potency, µM (top dose mostly 53.6 µM), hits mostly inhibitors; 5.4% of 310,000 active; AID 2551; further: nearly all actives have a fitted effect of over 60% in size
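Luminescence from a UAS-regulated Photinus luciferase reporter in stably transfected Drosophila Schneider cells is measured; decreased signal marks ROR gamma inhibition. Fusion expression is induced by 700 uM copper sulfate for 20 hr.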
TDP1 block: blocks human tyrosyl-DNA phosphodiesterase 1; Q9NUW8; AID 485290; 0.28% of 350,000 active; recombinant TDP1, AlphaScreen DNA substrate cleavage; Potency, µM (highest dose often 130 µM), most hits filed as inhibitors; further: nearly all actives have a fitted effect of over 40% in size
Target sequence (Q9NUW8 whole entry, looked up): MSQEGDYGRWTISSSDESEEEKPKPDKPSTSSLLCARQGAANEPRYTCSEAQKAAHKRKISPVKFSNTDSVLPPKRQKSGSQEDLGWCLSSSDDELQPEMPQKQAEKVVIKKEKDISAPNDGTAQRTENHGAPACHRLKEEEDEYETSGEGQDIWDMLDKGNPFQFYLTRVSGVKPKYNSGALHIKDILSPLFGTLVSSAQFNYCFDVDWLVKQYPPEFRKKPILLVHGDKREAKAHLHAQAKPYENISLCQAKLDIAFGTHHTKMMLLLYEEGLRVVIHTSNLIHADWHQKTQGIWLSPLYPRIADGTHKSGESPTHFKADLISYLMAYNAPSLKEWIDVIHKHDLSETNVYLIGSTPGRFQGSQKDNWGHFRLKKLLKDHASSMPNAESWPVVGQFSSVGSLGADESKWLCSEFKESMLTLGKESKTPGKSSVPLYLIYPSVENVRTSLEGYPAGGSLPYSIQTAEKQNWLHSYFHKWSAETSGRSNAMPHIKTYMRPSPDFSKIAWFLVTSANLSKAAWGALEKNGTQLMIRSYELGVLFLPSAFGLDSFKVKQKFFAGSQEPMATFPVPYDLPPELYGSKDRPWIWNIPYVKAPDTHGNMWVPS
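Tdp1 1 nM final; 15 min RT w/ cpd; substrate 15 nM, 5 min; beads 10 ug/ml, 10 min; AlphaScreen read. Neg ctrl: no enzyme.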
TDP1 cell CPT: DT40-hTDP1 cell growth loss with CPT | chicken DT40 Tdp1-/-;hTDP1 cells + 20 nM CPT, ATP luminescence, 48 h | Potency, µM (titrated, usually from 46.2 µM), actives largely listed as inhibitors | 12% of 420,000 active | AID 686979; further: nearly all actives have a fitted effect of over 55% in size
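Chicken DT40 Tdp1-/- cells complemented with human TDP1, 400 cells/well, exposed to compounds plus 20 nM camptothecin for at least 48 h at 37 C; viability read as ATP content by CellTiter-Glo luminescence.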
DT40 TDP1 no CPT: qHTS for Inhibitors of human tyrosyl-DNA phosphodiesterase 1 (TDP1): qHTS in cells in absence of CPT; DT40 Tdp1-/- hTDP1 cells, no CPT, ATP luminescence, 48 h; Potency, µM (series often up to 46.2 µM), usual class: inhibitors; 15% of 420,000 active; AID 686978, 2013; further: nearly all actives have a fitted effect of over 55% in size
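DT40 Tdp1-/-;hTDP1 cells, no CPT (DMSO vehicle only), 400 cells/well; compounds pin-transferred; ≥48 hr, 37 °C; CellTiter-Glo 30 min RT dark, luminescence read.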
Of the large screens only hits and unclear results are named; the others gave an inactive call. The call rests on the fitted dose curve; in most records, active means well fitted curve in the direction sought with a large enough effect; inconclusive means small, poorly fitted or top-dose-only effect, or another doubt; inactive means no such curve, though single readings can be large; an effect the other way counts as inactive or inconclusive.

COc1ccc(CC(=O)Nc2nc(C)cs2)cc1	none
O=C1CC(=O)N2CCSC2=N1	none (no result: VP16 counter, RORgamma inh, TDP1 block)
Cc1cc(/N=C/C=C2/N(C)c3ccccc3C2(C)C)n(CCC#N)n1	TDP1 cell CPT 8.2µM, DT40 TDP1 no CPT 6.5µM (no result: VP16 counter, RORgamma inh, TDP1 block)
CCn1c(CN2CCN(c3cccc(Cl)c3)CC2)nc2c1c(=O)[nH]c(=O)n2C	TDP1 cell CPT inconclusive, DT40 TDP1 no CPT 18.4µM (no result: VP16 counter, RORgamma inh)
COc1ccc(C(=O)CSc2nc(C)cc(=O)[nH]2)cc1	none (no result: VP16 counter)
O=C(CSc1nnc2c(Cl)cc(C(F)(F)F)cn12)N(Cc1ccccc1)Cc1ccccc1	DT40 TDP1 no CPT 21µM
O=C(O)c1ccc(-n2nnc3ccccc32)c([N+](=O)[O-])c1	none
COc1ccc(C2=NN(c3ccccc3)C(=O)/C2=C\c2ccc(O)c(OC)c2)cc1	none
CCN(CC(=O)Nc1c(F)cccc1F)C(=O)c1cccc(S(=O)(=O)N(C)c2ccccc2)c1	TDP1 cell CPT 13µM, DT40 TDP1 no CPT 15µM (no result: VP16 counter, RORgamma inh, TDP1 block)
O=C(CN(c1ccccc1)S(=O)(=O)c1ccccc1)Nc1ccccc1C(=O)NCc1ccco1	TDP1 cell CPT inconclusive, DT40 TDP1 no CPT 16µM
COc1ccc(C(=O)Nc2ccc(-c3cc4ccccc4oc3=O)c(C)c2)cc1OC	TDP1 cell CPT 18µM, DT40 TDP1 no CPT 16µM (no result: VP16 counter, RORgamma inh)
CCC(=O)NC(=S)Nc1ccc(NC(=O)c2ccc(Br)o2)cc1	RORgamma inh 11µM, DT40 TDP1 no CPT inconclusive
O=C(CNc1ccc(F)cc1)N/N=C1\CCCc2ccccc21	DT40 TDP1 no CPT inconclusive
O=C(NCc1cnn(-c2ccc(F)cc2)c1)C1CCC(=O)N(C2CC2)C1 (configuration not stated)	none
O=C(NCCc1ccc2c(c1)OCCO2)c1cc(S(=O)(=O)N2CCCC2)ccc1Cl	TDP1 cell CPT 18µM, DT40 TDP1 no CPT inconclusive (no result: VP16 counter, RORgamma inh)
COC(=O)c1ccc(C(=O)OC)c(NC(=O)CN(C)Cc2ccc(Cl)c(Cl)c2)c1	RORgamma inh inconclusive, TDP1 cell CPT inconclusive, DT40 TDP1 no CPT inconclusive
COc1cccc(C(=O)NCCS(=O)(=O)NCCc2ccccc2)c1	DT40 TDP1 no CPT inconclusive (no result: VP16 counter, RORgamma inh)
COc1cc(CN(C(=O)c2ccc(OC(C)C)cc2)c2ccccn2)cc(OC)c1OC	TDP1 cell CPT 2.31µM, DT40 TDP1 no CPT 4.11µM (no result: VP16 counter, RORgamma inh)
CC(=O)Nc1ccc(NC(=O)CN2C(=O)NC3(CCCCCCC3)C2=O)cc1	DT40 TDP1 no CPT inconclusive (no result: VP16 counter, RORgamma inh)
Cc1cc(C)cc(C(=O)NC(CC(N)=O)c2ccc(N3CCN(c4ccccc4)CC3)c([N+](=O)[O-])c2)c1 (configuration not stated)	TDP1 cell CPT inconclusive (no result: TDP1 block)
CCOC(=O)Cc1csc(SCC(=O)NC2CCC(C)CC2)n1 (configuration not stated)	TDP1 cell CPT inconclusive (no result: VP16 counter, RORgamma inh)
CN1CCN(CCCNC(=O)c2ccc(/C=C3\Oc4ccccc4N(Cc4ccccc4F)C3=O)cc2)CC1	VP16 counter inconclusive, RORgamma inh inconclusive, TDP1 cell CPT inconclusive, DT40 TDP1 no CPT 21µM
O=C(CNC(=O)c1ccc2c(c1)OCO2)N/N=C/c1cc(Br)ccc1O	VP16 counter inconclusive, RORgamma inh 20µM, TDP1 cell CPT 8.2µM, DT40 TDP1 no CPT 8.2µM
CN1C(=O)/C(=C/c2ccc(OCc3cccc(F)c3)cc2)NC1=S	VP16 counter inconclusive, RORgamma inh 7.1µM (no result: TDP1 block)
CNC(=O)c1sc(-c2ccccc2)nc1C	none
COC(=O)N/N=C/c1cc([N+](=O)[O-])cc(Br)c1O	VP16 counter inconclusive, RORgamma inh 11.2µM, DT40 TDP1 no CPT inconclusive
COc1cccc(Cn2c(=O)n(-c3ccc(Br)cc3F)c(=O)c3sc4ccccc4c32)c1	TDP1 cell CPT 9.2µM, DT40 TDP1 no CPT inconclusive (no result: VP16 counter, RORgamma inh)
O=C(NCc1cccnc1)c1ccc2c(c1)N(Cc1ccccc1)CCS2	TDP1 cell CPT inconclusive, DT40 TDP1 no CPT inconclusive
O=C(Nc1ccccn1)c1onc2c1CCCC2	VP16 counter 8.9µM, RORgamma inh 6.3µM
COc1ccc(OC)c(CNC(=O)c2c(C)oc3ncn(CC(C)C)c(=O)c23)c1	TDP1 cell CPT inconclusive, DT40 TDP1 no CPT 16µM (no result: VP16 counter, RORgamma inh)
CC1=C(C(=O)Nc2ccccc2)C(c2cccnc2)n2ncnc2N1 (configuration not stated)	none
COc1ccc(OCc2nnc(SCC(=O)Nc3cccc(Cl)c3)o2)cc1	none (no result: TDP1 block)
CC(C)(O)/C=C/C[C@](C)(O)C1CC[C@]2(C)C1[C@H](O[C@H]1O[C@@H](CO)[C@H](O)[C@@H](O)[C@@H]1O)CC1[C@@]3(C)CC[C@H](O)C(C)(C)C3[C@@H](O)C[C@]12C (some centres not stated)	none (no result: VP16 counter, RORgamma inh)
Cn1c(=O)cc(SCC(=O)NCCCN2CCN(c3ccccc3F)CC2)c2ccccc21	DT40 TDP1 no CPT inconclusive
COc1cc(/C=C(\C#N)c2nc3ccccc3[nH]2)ccc1OCc1cccc(C(F)(F)F)c1	TDP1 cell CPT 11.6µM, DT40 TDP1 no CPT 9.2µM (no result: VP16 counter, RORgamma inh)
COc1cccc(NC(=O)C(=O)NCC2CCCN2S(=O)(=O)c2ccccc2)c1 (configuration not stated)	DT40 TDP1 no CPT inconclusive (no result: VP16 counter, RORgamma inh)
CCN(Cc1ccccc1)c1nc2c(S(=O)(=O)c3ccccc3)nnn2c2ccc(Cl)cc12	TDP1 cell CPT inconclusive, DT40 TDP1 no CPT inconclusive (no result: VP16 counter, RORgamma inh)
O=C(CN1CC(c2ccccc2)CC1=O)N/N=C/c1cc(Br)ccc1O (configuration not stated)	VP16 counter 3.16µM, RORgamma inh 4.47µM, TDP1 cell CPT 8.2µM, DT40 TDP1 no CPT 6.51µM
CC(=O)Nc1ccc(S(=O)(=O)N2CCN(C(=O)Cc3ccccc3)CC2)cc1	TDP1 cell CPT 12µM, DT40 TDP1 no CPT inconclusive
CC(=O)c1ccc(Nc2nc(C(N)Cc3ccc(C(F)(F)F)cc3)cs2)cc1 (configuration not stated)	TDP1 cell CPT 15µM, DT40 TDP1 no CPT 16µM (no result: VP16 counter, RORgamma inh, TDP1 block)
COc1ccc(N2C(N)=C(C#N)C(c3cc(CN4CCOCC4)cs3)C3=C2CCCC3=O)cc1 (configuration not stated)	TDP1 cell CPT inconclusive, DT40 TDP1 no CPT inconclusive (no result: VP16 counter, RORgamma inh)
O=C(CSc1nc2ccc(Cl)cc2[nH]1)NC1CCCc2ccccc21 (configuration not stated)	TDP1 cell CPT inconclusive, DT40 TDP1 no CPT 20.6µM
